Bioassay records deposited in PubChem BioAssay by Johns Hopkins Ion Channel Center.
KCNQ2 enhance: potentiators of rat KCNQ2 potassium channel | Potassium voltage-gated channel subfamily KQT member 2 (Rattus norvegicus), O88943 | CHO-K1 KCNQ2, FluxOR thallium flux fluorescence; stronger effect = higher value | B-score at 10 µM | 0.54% of 310,000 active | AID 2239, 2010;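 active means fluorescence ratio B-score at least 3 SD of library B-scores, with initial fluorescence B-score within 3 of them, cut at about 5.3 in these data; same plate scores as AID 2156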;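 further: B-score of peak minus minimum over baseline fluorescence ratio after K+ and Tl+ stimulus; positive B-score means potentiation of KCNQ2 with more thallium influx and brighter signal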
Target sequence (O88943 whole entry, looked up): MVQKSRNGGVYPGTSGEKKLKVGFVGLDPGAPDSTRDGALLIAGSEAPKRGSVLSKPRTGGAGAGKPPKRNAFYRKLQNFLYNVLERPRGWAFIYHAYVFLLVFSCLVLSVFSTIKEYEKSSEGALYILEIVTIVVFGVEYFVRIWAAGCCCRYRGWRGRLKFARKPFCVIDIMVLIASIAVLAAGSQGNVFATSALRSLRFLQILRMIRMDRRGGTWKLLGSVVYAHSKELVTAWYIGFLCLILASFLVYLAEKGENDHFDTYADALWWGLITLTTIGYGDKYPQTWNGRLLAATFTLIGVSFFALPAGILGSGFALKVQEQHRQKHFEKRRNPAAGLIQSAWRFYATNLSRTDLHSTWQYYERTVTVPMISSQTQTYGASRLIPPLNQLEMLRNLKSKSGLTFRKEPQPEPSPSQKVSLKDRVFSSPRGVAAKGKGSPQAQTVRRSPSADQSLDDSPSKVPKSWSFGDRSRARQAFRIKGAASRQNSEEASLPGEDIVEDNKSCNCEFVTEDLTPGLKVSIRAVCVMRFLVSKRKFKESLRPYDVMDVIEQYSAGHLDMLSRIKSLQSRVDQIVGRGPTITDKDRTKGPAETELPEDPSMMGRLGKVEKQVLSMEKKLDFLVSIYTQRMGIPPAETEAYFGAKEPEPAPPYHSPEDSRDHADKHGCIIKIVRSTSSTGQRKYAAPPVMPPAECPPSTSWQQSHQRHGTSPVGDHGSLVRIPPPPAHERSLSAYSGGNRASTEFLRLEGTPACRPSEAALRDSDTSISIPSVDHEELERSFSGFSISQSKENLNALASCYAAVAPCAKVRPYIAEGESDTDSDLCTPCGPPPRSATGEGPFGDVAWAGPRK
KCNQ2 inh: rat KCNQ2 potassium channel inhibitors, primary screen, cell-based, CHO-K1, FluxOR thallium flux, B-score; Potassium voltage-gated channel subfamily KQT member 2 (Rattus norvegicus), O88943; 20 min; stronger effect = lower value; B-score at 10 µM; 1.1% of 310,000 active; AID 2156, 2009;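 active means fluorescence ratio B-score at most minus 3 library SDs, with starting brightness B-score within 2 library SDs, cut at about -5.5 in these data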
Numbers without * were called inactive; i = inactive; x = no result shown. Most compounds without a hit are left out; they make up all but 1.6% or so of the library.

SMILES | KCNQ2 enhance | KCNQ2 inh
CCc1nnc(NC(=O)c2cc(C)nc3ccccc23)s1 | -6.3 | -6.3*
O=C(NC(=S)Nc1cccc(NC(=S)NC(=O)c2ccco2)n1)c1ccco1 | x | i
O=C(C1=C[C@@H](c2csc3ccccc23)C[C@@H](OCc2ccc(CO)cc2)O1)N1CCOCC1 | x | i
COc1cccc(CNC(=O)C2=C(C)C(=O)OC23CCC(C)CC3)c1 (centres undefined) | -6.9 | -6.9*
COc1cc(C(=O)Nc2ccc3c(c2)N(C(=O)CN2CCN(C)CC2)c2ccccc2CC3)cc(OC)c1OC | x | i
CCOc1ccc(CCn2c(-c3ccco3)nc3ccccc3c2=O)cc1OCC | -6.9 | -6.9*
Cn1cccc1Cc1nnc(SCC(=O)NCc2ccccc2Cl)n1-c1ccc(F)cc1 | -7.2 | -7.2*
O=C(NC1(O)C(=O)c2ccccc2C1=O)c1ccc(C(F)(F)F)cc1 | x | i
Cn1c(=O)c(/C=C/c2ccc(F)cc2)nc2ccccc21 | -5.9 | -5.9*
Cc1cccc(NC(=O)N2CCCC(CNC(=O)c3ccccc3Cl)C2)c1C (centres undefined) | -8.2 | -8.2*
CC1CC(C)CN(CCCNC(=O)CCC(=O)N2CCOc3ccccc32)C1 (centres undefined) | 0.07 | i
CCCn1nnnc1NCc1ccc(N(CC)CC)cc1 | 1.4 | i
CC(C)N1CC(COc2ccc(Cl)cc2Cl)OC1=O (centres undefined) | 1.6 | i
NC(=O)C1=C[C@@H](C2CCCCC2)C[C@@H](OCCCCO)O1 | 0.93 | i
CCOc1ccccc1C(=O)Nn1c(C2CCC2)nc2ccccc2c1=O | -6.8 | -6.8*
CN(C)S(=O)(=O)c1ccc(N2CCCC2)c(C(=O)Nc2ccc(C(N)=O)cc2)c1 | x | i
Cc1ccc(C(=O)N(CCc2ccccc2)Cc2ccccc2)cc1S(=O)(=O)N1CCCCC1 | -8.1 | -8.1*
O=C(CSCc1ccc(F)cc1)NCc1ccc2c(c1)OCO2 | x | i
Cc1cc(C)c2nc(N3CCC(C(=O)NCC4CCCO4)CC3)sc2c1 (centres undefined) | x | i
O=C(Cc1ccc(Cl)cc1)Nc1ccccc1Sc1ccccc1 | 7.8* | i
O=C(NCc1ccccc1)C(c1cccs1)N(Cc1cccs1)C(=O)c1cnccn1 (centres undefined) | -6 | -6*
COC(=O)c1ccn(CC(=O)NC2CCCCC2)n1 | x | i
O=C(c1cccc(OC2CCN(Cc3ccc(F)cc3Cl)CC2)c1)N1CCCC1 | x | i
Cc1cc2ccccc2c(=O)n1CC(=O)NCCC1=CCCCC1 | x | i
CCC(=Nc1ccccc1OC)C1=C(O)CC(c2ccccc2)CC1=O (centres undefined) | -5.8 | -5.8*
SMILES | KCNQ2 enhance | KCNQ2 inh
CC(=O)N1CC2([N+](=O)[O-])CN(C(C)=O)CC([N+](=O)[O-])(C1)C2(C)C | x | i
CCn1c(CC(=O)Nc2ccc(F)cc2)nnc1SCC(=O)Nc1nncs1 | 0.1 | i
Cc1ccc(NC(=S)N2CCN(S(C)(=O)=O)CC2)cc1C | 0.41 | i
CC1CCC(C(C)C)C(OC(=O)CSc2nccc(=O)[nH]2)C1 (centres undefined) | x | i
O=C(O)C(Cc1c[nH]c2ccccc12)NS(=O)(=O)c1ccc(Cl)cc1 (centres undefined) | -7.3 | -7.3*
COc1ccc(/C=C/C(=O)Nc2ccccc2C(=O)N2CCCC2)cc1 | x | i
COc1ccccc1N(Cc1ccccc1)S(=O)(=O)c1cccc(C(=O)Nc2cccc(C)n2)c1 | -6.4 | -6.4*
O=C(OCc1ccccc1)/C(=C(\O)c1ccccc1Br)c1ccc(-c2ccccc2)cn1 | x | i
COc1cccc(-c2cc3nc(-c4ccccc4)cc(N4CCCC(O)C4)n3n2)c1 (centres undefined) | x | i
CN(C)c1nc(N(C)C)n(Cc2c(Cl)cccc2Cl)n1 | 2 | i
Cc1ccsc1/C=N/NC(=O)c1ccc(-n2cccc2)cc1 | x | i
CC(C)(C)c1ccc(NC(=O)CNC2CCCc3ccccc32)cc1 (centres undefined) | -6.9 | -6.9*
CCOc1ccc2nc(/N=C/c3c(C)[nH]n(-c4ccc(C)cc4)c3=O)sc2c1 | 17* | i
Cc1ccccc1C(=O)O/N=C/c1c(N2CCOCC2)n(C)c2ccccc12 | -7.6 | -7.6*
Cc1ccc(-c2cc(C(=O)Nc3nccs3)c3ccccc3n2)c(C)c1 | x | i
CCCCc1ccc(NC(=O)CSC2=NN3CCCC(=O)N=C3S2)cc1 | 0.07 | i
Cn1c(=O)c2c(SCC(=O)N3CCOCC3)nc(C3CCCCC3)nc2n(C)c1=O | 3.8 | i
O=C(COc1ccccc1)NC(=S)N1CCc2ccccc21 | 10* | i
CCc1cc2c(=O)[nH]c(-c3ccccn3)nc2s1 | 11* | i
CCOC(=O)CSc1nc2ccccc2c(=O)n1CC1CCCC1 | -6.1 | -6.1*
Cc1cc(Br)ccc1NC(=O)CN(C)C(=O)c1cc([N+](=O)[O-])ccc1N1CCOCC1 | -6.5 | -6.5*
COc1ccc(C2=NN(CN3C(=O)C(=O)c4ccccc43)C(c3cccc([N+](=O)[O-])c3)C2)cc1 (centres undefined) | 0.59 | i
CC1CCN(c2ccccc2NC(=S)NC(=O)c2cccs2)CC1 | x | i
COc1cc2c(cc1OC)C(C)N(S(=O)(=O)c1cccs1)CC2 (centres undefined) | 1.2 | i
O=C(Nc1cccc(Cl)c1N1CCCC1)c1cc2ccccc2o1 | -6.2 | -6.2*
SMILES | KCNQ2 enhance | KCNQ2 inh
O=C(O)c1cccc(CN2C(=O)SC(Nc3cccc4ccccc34)C2=O)c1 (centres undefined) | 0.53 | i
O=C1OCCC1Sc1nc2ccccc2c(=O)n1Cc1ccc(F)cc1 (centres undefined) | 6.3* | i
CCOC(=O)CNC(c1ccccc1)c1cc(Br)ccc1NC(C)=O (centres undefined) | x | i
COc1ccc(NC(=O)COC(=O)CC23CC4CC(CC(C4)C2)C3)c([N+](=O)[O-])c1 | -6.1 | -6.1*
O=C(NC1CCCC1)c1ccc(COc2ccccc2Br)o1 | x | i
COc1cc(COCC(O)CN2CCN(CCN3C(=O)c4cccc5cccc(c45)C3=O)CC2)cc(OC)c1OC (centres undefined) | 0.97 | i
CCOc1ccc(OCCC(=O)OCC(=O)c2c(N)n(C)c(=O)n(C)c2=O)cc1 | x | i
CCN(CCNC(=O)C1CCN(Cc2nc(-c3ccc(Cl)cc3)oc2C)CC1)c1ccccc1 | -6.9 | -6.9*
CCn1nc(NC(=O)c2cccs2)c2cc3ccccc3nc21 | x | i
COc1ccccc1NC(=O)C(C)OC(=O)Cc1n[nH]c(=O)c2ccccc12 (centres undefined) | 0.51 | i
O=c1cc(CN2CCc3ccccc32)c2ccc(O)cc2o1 | x | i
O=C(CCN1C(=O)c2ccccc2S1(=O)=O)Nc1ccc(F)c([N+](=O)[O-])c1 | 0.02 | i
Cc1ccc(S(=O)(=O)Cc2ccc(C(=O)N3CCN(c4cc(C)ccc4C)CC3)o2)cc1 | 0.55 | i
COc1ccc(/C=C2\Sc3ccc(C(=O)NCCN4CCCCCC4)cc3N(C)C2=O)cc1 | -6.4 | -6.4*
Cc1ccc2c(c1)-c1c(cnn1CC(=O)N1CCCN(Cc3ccccc3F)C1)CO2 | -8.2 | -8.2*
O=C(Cc1ccccc1)Nc1cc(Cl)ccc1Sc1ccccc1 | x | i
COC(=O)c1ccc(NC(=O)CN2CCN(CC#N)CC2)cc1 | x | i
CN1CCN(NC(=O)c2cc(Br)ccc2Cl)CC1 | x | i
O=C(NC1CCCc2c1cnn2-c1ccc(F)cc1F)c1csnn1 (centres undefined) | x | i
